A selection: hits, their analogues and other compounds. The true share with any hit is near 14%.
Pf growth 96h – P. falciparum growth inhibition at 96 hour, primary screen for plastid delayed-death inhibitors; P. falciparum luciferase reporter growth, 96 h; Potency, µM (doses to about 28.7 µM), for inactives: at the top dose activity change, negative = inhibition, hits mostly inhibitors; hit rate 6.9% among 320,000; AID 504834; further: potency means the concentration at half of the fitted maximal effect
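Compounds incubated with erythrocytes infected by luciferase-expressing P. falciparum (2% hematocrit, 0.05% parasitemia final) for 96 hours, 37 C in 5% CO2. Growth inhibition scored as decreased luciferase luminescence.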
Lassa entry inh – inhibitors of Lassa virus binding or cell entry | Lassa virus pseudotype entry inhibition, cell reporter | Potency, µM (highest dose often 37.9 µM), for the others: at the highest dose activity change, negative = inhibition, most hits filed as inhibitors | hit rate 1.2% among 300,000 | AID 540256; calls by dose curve; tested in HEK293 cells; further: potency means the concentration at half of the fitted maximal effect; nearly all actives have a fitted effect of over 50% in size
Marburg entry inh – inhibitors of Marburg virus binding or cell entry; Marburg virus pseudotyped entry inhibition, cell reporter; Potency, µM (titrated, usually from 37.8 µM), for inactives: at the highest dose activity change, negative = inhibition, most hits filed as inhibitors; hit rate 1.8% among 300,000; AID 540276; calls by dose curve; tested in HEK293 cells; further: potency means the concentration at half of the fitted maximal effect
HCMV antiviral – blocks human cytomegalovirus replication | AID 1259415 | activity change, negative = inhibition, % at 57.5 µM | hit rate 4.5% among 410,000 | HFF cells, HCMV-luciferase reporter, 72 h; stronger effect = lower value; in the data active means activity change below about -60%; inconclusive means no clear call, values can overlap the other calls; inactive means above about -39%
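Screen run at 2 compound doses on HFFs infected with reporter HCMV, MOI 1 PFU/cell. Luciferase activity from cell lysates at 72 h post infection gave inhibition relative to buffer-only and Salinomycin wells.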
HCV inh – HCV inhibition; Huh7.5.1 HCVcc-Cre infection, luciferase reporter, 44 h; Potency, µM (titrated, usually from 41.8 µM), for the others: at the top dose activity change, negative = inhibition, usual class: inhibitors; hit rate 3.4% among 340,000; AID 651820; further: potency means the concentration at half of the fitted maximal effect
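Whole-lifecycle infectious HCVcc-Cre system; cells 1,000/well, compound then virus (~0.5 moi) added 4 h after plating, 44 h culture. Luciferase read 15 sec following 15 min substrate incubation, room temp.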
Pf growth 48h – inhibits P. falciparum growth in the first generation, 48 h; P. falciparum luciferase growth in erythrocytes, 48 h; AID 504832; Potency, µM (titrated, usually from 28.7 µM), inactives show at the top dose activity change, negative = inhibition, usual class: inhibitors; hit rate 5.9% among 310,000; further: potency means the concentration at half of the fitted maximal effect
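Growth was read as firefly luciferase luminescence after a 48 h, 37 C, 5% CO2 exposure of compounds to reporter-bearing P. falciparum cultures (0.1% parasitemia, 2% hematocrit final) in Albumax-supplemented RPMI 1640.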
* = called active by the depositor; ? = inconclusive; . = not tested or not shown; [ ] = remark or other dose. Unless noted, the call rests on the fitted dose curve; in most records, active means well fitted inhibition curve with a large enough effect; inconclusive means small, poorly fitted or top-dose-only effect, or another doubt; inactive means no such curve, though single readings can be large or run the other way. On the % scale 0 is the no-effect control and ±100 the full control effect.

SMILES | Pf growth 96h | Lassa entry inh | Marburg entry inh | HCMV antiviral | HCV inh | Pf growth 48h
Cc1ccc(-n2c(=O)c3c(cnn3C)n(CC(=O)Nc3ccc(C)cc3C)c2=O)cc1 | . | -5%[46.1 µM] | ? | -3 | . | .
Cc1nn(Cc2ccccc2)c(Cl)c1C(=O)OC(C)C(=O)Nc1ccc(F)cc1Cl (stereo not drawn) | 13µM* | 3.2µM* | 13µM* | -65* | ? | ?
CC(C)NC(=O)CSc1nc(-c2ccccc2)cs1 | 67% | . | . | 112 | -1% | 186%
Cc1cc(C)c(S(=O)(=O)N2CCN(C(=O)c3ccc(-n4cncn4)c([N+](=O)[O-])c3)CC2)c(C)c1 | ? | ? | -5% | -28 | -4% | ?
Nc1nc(OCc2ccccc2)c2[nH]cnc2n1 | . | ? | ? | -73* | -1% | .
CCn1cc(/C=C(\NC(=O)c2ccc(OC)cc2)C(=O)NCCCn2ccnc2)c2ccccc21 | . | 1%[46.1 µM] | -19%[46.1 µM] | -4 | . | .
COc1ccc(CN2CCC(Oc3ccc(C(=O)NCc4ccccn4)cc3)CC2)c(F)c1 | ? | . | . | -10 | -2% | -16%
COc1ccc([N+](=O)[O-])cc1N(CC(O)CN(CC(C)C)CC(C)C)S(=O)(=O)c1ccccc1 (stereo not drawn) | ? | 5% | 12µM* | 76 | -20% | 9.3µM*
O=Cc1c[nH]c2ccc(S(=O)(=O)N3CCCCC3)cc12 | . | . | . | 42 | . | .
CNCC(C)COc1ccccc1OCc1ccccc1 (stereo not drawn) | 12µM* | ? | ? | -35 | -6% | ?
CCN(CC)c1ccc(-c2nn3c(-c4ccccc4OC)nnc3s2)cc1 | 11%[5.75 µM] | ? | ? | . | ? | 2.6µM*
Cc1ccc(S(=O)(=O)Cc2ccc(C(=O)N3CCc4ccccc4C3)o2)cc1 | 13µM* | . | . | -8 | -13% | .
O=C(c1ccc2ncsc2c1)N1CCN(c2cccc(C(F)(F)F)c2)CC1 | ? | ? | ? | -35 | ? | 0%
COc1ccc2c(c1)OC[C@H]1[C@@H]2N2C(=O)[C@@H](C)NC(=O)[C@@]2(C)[C@H]1c1ccccc1 | . | . | . | -15 | -1% | .
O=C(CCNS(=O)(=O)c1ccc(Br)s1)Nc1ccc(Br)cc1 | . | -7%[46.1 µM] | 19%[46.1 µM] | -16 | . | .
COc1ccc(CCn2cnc3c([nH]c4ccccc43)c2=O)cc1 | 13% | . | . | -24 | 6% | 8%
CCN1C(=O)c2ccccc2Sc2ccc(C(=O)NCCN3CCOCC3)cc21 | ? | -20% | -27% | -19 | 15% | -10%
COc1ccc(CCN(C)CCCC(C#N)(c2cc(OC)c(OC)c(OC)c2)C(C)C)cc1OC (stereo not drawn) | 5.2µM* | ? | 8.9µM* | -32 | ? | 12µM*
Cc1ccc(C(=O)Nc2ccc(S(=O)(=O)N3CCc4ccccc4C3)cc2)o1 | . | ? | 1% | -39 | ? | 13µM*
O=C(Cc1ccccc1)OCCN1CCOCC1 | ? | 9% | ? | -20 | 31% | 7%
CCCc1cc(=O)n2nc(N3CCC(C(=O)N4CCN(c5ccc(OC)cc5)CC4)CC3)sc2n1 | -12% | . | . | -87* | ? | -29%
Cc1ccc(NC(=S)N(CCCN2CCOCC2)Cc2ccco2)cc1 | 12µM* | 0%[46.1 µM] | 7%[46.1 µM] | 5 | 4% | 2%
CCCS(=O)(=O)c1nc(S(=O)(=O)c2ccc(C)cc2)c(NCCCN2CCCC2=O)s1 | 9.3µM* | -10%[46.1 µM] | -14%[46.1 µM] | -38 | ? | -16%
Cc1ccc(-n2sc3ccccc3c2=O)cc1S(=O)(=O)N1CCCCC1 | 4.1µM* | . | . | -19 | ? | 2.6µM*
Cc1ccc(C)c(NC(=O)C(=O)NCC(c2cccnc2)N2CCN(c3ccc(F)cc3)CC2)c1 (stereo not drawn) | . | -7%[46.1 µM] | . | -21 | . | .
SMILES | Pf growth 96h | Lassa entry inh | Marburg entry inh | HCMV antiviral | HCV inh | Pf growth 48h
Cc1c(NS(=O)(=O)c2ccccc2)ccc([N+](=O)[O-])c1Cl | . | ? | ? | -65* | -14% | .
CCOC(=O)c1ccc(N2C(=O)c3n[nH]c(-c4ccco4)c3C2c2ccc(O)c(OC)c2)cc1 (stereo not drawn) | . | -24%[46.1 µM] | ? | -23 | . | .
CC(C)COc1cccc(C(=O)Nc2ccc(S(=O)(=O)N3CCOCC3)cc2)c1 | . | ? | -3% | -34 | ? | ?
COc1ccccc1Oc1ccc(Oc2ccccc2OC)cc1 | -28% | ? | 10µM* | -19 | -5% | -23%
COC(=O)C(c1ccccc1)(c1cn(C)c2ccccc12)C(Nc1ccccc1)c1cccc(Br)c1 (stereo not drawn) | . | . | . | -14 | . | .
CCOC(=O)C1C(c2ccc(C(=O)O)cc2)NC(=O)NC1(O)C(F)(F)F (stereo not drawn) | 28% | -2% | 6%[46.1 µM] | -72* | 15% | 5%
O=C(NC1CCS(=O)(=O)C1)c1c(NC(=O)C2COc3ccccc3O2)sc2c1CCCC2 (stereo not drawn) | 51% | -10% | -1% | -13 | ? | ?
CSc1nc(-c2ccc(Cl)cc2)c(C#N)c(=O)[nH]1 | 14% | -17% | 12%[46.1 µM] | -76* | 4% | 5%
Cc1cc(NC(=O)COC(=O)c2ccccc2S(=O)(=O)N(C)c2ccccc2)no1 | ? | 2.5µM* | ? | -101* | -12% | -6%
C[C@@H](O)[C@H]1C(=O)N2C(C(=O)O)=C(SCCN=CN)C[C@H]12 | . | 4% | 21% | . | . | .
COc1cccc(C(C)(O)c2nc(-c3cccc(NC(C)=O)c3)cs2)c1 (stereo not drawn) | . | . | . | -37 | . | .
Cc1ccc(S(=O)(=O)N2CCOCC2)cc1NC(=O)Cn1c(=O)ccn(Cc2ccccc2)c1=O | . | 0% | 30% | -22 | 7% | .
CCc1cccc(NS(=O)(=O)c2c(C)n[nH]c2C)c1 | 13µM* | 23% | -1% | 41 | 14% | ?
COc1ccc(-n2nc(C(=O)Nc3cc(C)ccn3)c3c4ccccc4n(C)c3c2=O)cc1Cl | . | -1%[46.1 µM] | -1%[46.1 µM] | -20 | . | .
CCOC(=O)C1CCCN(C(=O)c2ccc3c(c2)N(Cc2cccc(Cl)c2)C(=O)c2ccccc2S3(=O)=O)C1 (stereo not drawn) | . | ? | . | -63* | . | .
COc1ccc(NC(=O)c2cccc(NC(=O)c3ccccc3)c2)c(OC)c1 | 10µM* | ? | ? | -13 | -24% | -25%
Cn1cc(Cl)c(C(=O)OCC(=O)c2ccccc2)n1 | 13µM* | -2% | 9%[46.1 µM] | 11 | 5% | 30%
CCCCCn1c(=O)[nH]c2cc(C(=O)N3CCN(c4cccc(C(F)(F)F)c4)CC3)ccc2c1=O | . | 8%[46.1 µM] | 19%[46.1 µM] | 8 | . | .
O=C(Nc1cnn(C23CC4CC(CC(C4)C2)C3)c1)c1cc(-c2ccccc2)on1 | . | -19% | ? | ? | -29% | 10µM*
COc1ccc(C2=NN(C(=O)CCC(=O)O)C(c3ccc(F)cc3)C2)cc1 (stereo not drawn) | 15µM* | 21%[46.1 µM] | -12%[46.1 µM] | -9 | -1% | -25%
